Laboratory results: PubChem BioAssay (NCI)
Compounds without any hit were thinned out: in the full panel of roughly 79,000, 15% have a hit. Values without a mark were called inactive. Active and inactive are the calls of the source. No stated cut-off is given here; in the data, active means growth inhibition above about 70%; inactive means the rest.

Columns and labels:
[1] = NCI Yeast Anticancer Drug Screen. Data for the rad52 strain (AID 147);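 further: 0% = growth of vehicle-treated control cultures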; details: S. cerevisiae rad52 mutant growth inhibition, active compounds read high
Outline: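 Growth of repair-deficient yeast cells was compared between compound-treated and vehicle-treated cultures to give percent inhibition.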

[2] = NCI Yeast Anticancer Drug Screen. Data for the rad50EPP+ strain (AID 151);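 further: 0% = growth of vehicle-treated control cultures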; details: S. cerevisiae rad50 mutant strain, active compounds read high
Outline: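 Measured: growth inhibition of rad50EPP+ yeast. Reference: vehicle-treated controls. Screen uses strains with defined genetic alterations in DNA damage repair or cell cycle control.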

[3] = NCI Yeast Anticancer Drug Screen. Data for the mgt1 strain (AID 153); details: S. cerevisiae mgt1 mutant growth inhibition, active compounds read high
Outline: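 Compounds were applied to mgt1 mutant yeast, and growth was then compared against vehicle-treated control cultures to give percent inhibition.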

[4] = NCI Yeast Anticancer Drug Screen. Data for the rad50 strain (AID 155);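 further: 0% = growth of vehicle-only cultures of the same strain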; details: S. cerevisiae rad50 strain growth inhibition, active compounds read high
Outline: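 Cells are treated with compound, grown, and their growth is then scored against vehicle-only cultures of the same repair-deficient yeast strain.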

[5] = NCI Yeast Anticancer Drug Screen. Data for the mec2-1 strain (AID 157); details: S. cerevisiae mec2-1 strain, active compounds read high
Outline: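 Compounds were applied to mec2-1 yeast cells. Their growth was then compared with that of vehicle-treated cultures to give growth inhibition.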

[6] = NCI Yeast Anticancer Drug Screen. Data for the rad14 strain (AID 159);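 further: 0% = growth of vehicle-treated control cultures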; details: S. cerevisiae rad14 strain growth inhibition, active compounds read high
Outline: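 Readout: yeast growth inhibition, referenced to vehicle-only cultures. Strain bears a defined alteration in DNA damage repair.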

[7] = NCI Yeast Anticancer Drug Screen. Data for the sgs1 mgt1 strain (AID 161);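 further: 0% = growth of cultures given vehicle only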; details: S. cerevisiae sgs1 mgt1 strain, active compounds read high
Outline: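 Compounds are added to genetically altered yeast, and growth is compared with cultures given vehicle alone to give percent inhibition.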

[8] = NCI Yeast Anticancer Drug Screen. Data for the CLN2oe strain (AID 163);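 further: 0% = growth of vehicle-only control cultures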; details: S. cerevisiae CLN2oe strain, active compounds read high
Outline: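 Cells of an engineered yeast line with disturbed cell-cycle regulation are treated with compound. Inhibition of growth is then calculated relative to the vehicle-treated reference.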

[9] = NCI Yeast Anticancer Drug Screen. Data for the cln2 rad14 strain (AID 165);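 further: 0% = growth equal to vehicle treated cultures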; details: S. cerevisiae cln2 rad14 strain, active compounds read high
Outline: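 Strain: cln2 rad14 yeast, altered in cell cycle control and DNA damage repair. Read-out: growth inhibition vs vehicle.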

[10] = NCI Yeast Anticancer Drug Screen. Data for the bub3 strain (AID 167); details: S. cerevisiae bub3 mutant strain, active compounds read high
Outline: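 Part of a panel of yeast mutants defective in DNA damage repair or cell cycle regulation. Each strain is grown with compound, and inhibition is calculated relative to solvent-treated cultures.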

[11] = NCI Yeast Anticancer Drug Screen. Data for the wt2 strain (AID 169);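 further: 0% = growth of vehicle-treated yeast cultures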; details: S. cerevisiae wt2 strain growth inhibition, active compounds read high
Outline: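 Growth of compound-treated yeast is measured and expressed as inhibition relative to vehicle-only controls.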

[12] = NCI Yeast Anticancer Drug Screen. Data for the mlh1 strain (AID 171);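 further: 0% = growth of vehicle-treated control cultures of the same strain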; details: S. cerevisiae mlh1 strain growth inhibition, active compounds read high
Outline: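 Test agents were incubated with yeast bearing a defined DNA damage repair or cell cycle control alteration; values are growth inhibition normalised to vehicle-treated cultures.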

[13] = NCI Yeast Anticancer Drug Screen. Data for the sgs1 strain (AID 173);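 further: 0% = growth of vehicle-only control cultures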; details: S. cerevisiae sgs1 mutant, active compounds read high
Outline: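 Strain with an altered DNA repair or cell cycle pathway exposed to compound. Growth then measured. Value = inhibition versus vehicle control.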

[14] = NCI Yeast Anticancer Drug Screen. Data for the mlh1 rad18 strain (AID 175); details: S. cerevisiae mlh1 rad18 strain growth inhibition, active compounds read high
Outline: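 A repair-deficient yeast strain is exposed to test compound, and growth is scored relative to vehicle-treated controls.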

[15] = NCI Yeast Anticancer Drug Screen. Data for the rad18 strain (AID 177); details: S. cerevisiae rad18 mutant growth inhibition, active compounds read high
Outline: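 DNA-repair-defective yeast; compound treatment; growth inhibition scored against vehicle.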

[16] = at 5.0 µM (retest, dose inferred, filed as 0.5)
[17] = at 50.0 µM (retest, dose inferred, filed as 5.0)

Compound: O=[N+]([O-])CC(SCc1ccccc1)c1ccc2c(c1)OCO2 (stereo not drawn)
- growth inhibition ([1]; at 1.2 µM): 39%
- growth inhibition ([1]; at 3.7 µM): 34%
- growth inhibition ([1]; at 11.0 µM): 92% (active)
- growth inhibition ([1]; at 33.0 µM): 99% (active)
- growth inhibition ([1]; at 100.0 µM): 97% (active)
- growth inhibition ([2]; at 1.2 µM): 44%
- growth inhibition ([2]; at 3.7 µM): 91% (active)
- growth inhibition ([2]; at 11.0 µM): 97% (active)
- growth inhibition ([2]; at 33.0 µM): 98% (active)
- growth inhibition ([2]; at 100.0 µM): 98% (active)
- growth inhibition ([3]; at 1.2 µM): 9%
- growth inhibition ([3]; at 3.7 µM): 3%
- growth inhibition ([3]; at 11.0 µM): 47%
- growth inhibition ([3]; at 33.0 µM): 97% (active)
- growth inhibition ([3]; at 100.0 µM): 97% (active)
- growth inhibition ([4]; at 1.2 µM): 41%
- growth inhibition ([4]; at 3.7 µM): 69%
- growth inhibition [4, 16]: 30%
- growth inhibition ([4]; at 11.0 µM): 94% (active)
- growth inhibition ([4]; at 33.0 µM): 98% (active)
- growth inhibition [4, 17]: 97% (active)
- growth inhibition ([4]; at 50.0 µM): 90% (active)
- growth inhibition ([4]; at 100.0 µM): 98% (active)
- growth inhibition ([5]; at 1.2 µM): -2%
- growth inhibition ([5]; at 3.7 µM): 42%
- growth inhibition [5, 16]: 26%
- growth inhibition ([5]; at 11.0 µM): 76% (active)
- growth inhibition ([5]; at 33.0 µM): 98% (active)
- growth inhibition [5, 17]: 98% (active)
- growth inhibition ([5]; at 50.0 µM): 91.7% (active)
- growth inhibition ([5]; at 100.0 µM): 98% (active)
- growth inhibition ([6]; at 1.2 µM): -2%
- growth inhibition ([6]; at 3.7 µM): 36%
- growth inhibition ([6]; at 11.0 µM): 71% (active)
- growth inhibition ([6]; at 33.0 µM): 97% (active)
- growth inhibition ([6]; at 100.0 µM): 97% (active)
- growth inhibition [7, 16]: -4%
- growth inhibition [7, 17]: 46%
- growth inhibition ([7]; at 50.0 µM): 92.7% (active)
- growth inhibition ([8]; at 1.2 µM): 3%
- growth inhibition ([8]; at 3.7 µM): 5%
- growth inhibition ([8]; at 11.0 µM): 42%
- growth inhibition ([8]; at 33.0 µM): 97% (active)
- growth inhibition ([8]; at 100.0 µM): 97% (active)
- growth inhibition [9, 16]: 15%
- growth inhibition [9, 17]: 97% (active)
- growth inhibition ([9]; at 50.0 µM): 90.2% (active)
- growth inhibition ([10]; at 1.2 µM): -28%
- growth inhibition ([10]; at 3.7 µM): 13%
- growth inhibition [10, 16]: 89% (active)
- growth inhibition ([10]; at 11.0 µM): 91% (active)
- growth inhibition ([10]; at 33.0 µM): 97% (active)
- growth inhibition [10, 17]: 96% (active)
- growth inhibition ([10]; at 50.0 µM): 92.2% (active)
- growth inhibition ([10]; at 100.0 µM): 97% (active)
- growth inhibition ([11]; at 1.2 µM): 1%
- growth inhibition ([11]; at 3.7 µM): 8%
- growth inhibition ([11]; at 11.0 µM): 47%
- growth inhibition ([11]; at 33.0 µM): 97% (active)
- growth inhibition ([11]; at 100.0 µM): 97% (active)
- growth inhibition ([12]; at 1.2 µM): 17%
- growth inhibition ([12]; at 3.7 µM): 48%
- growth inhibition ([12]; at 11.0 µM): 94% (active)
- growth inhibition ([12]; at 33.0 µM): 98% (active)
- growth inhibition ([12]; at 100.0 µM): 97% (active)
- growth inhibition ([13]; at 1.2 µM): 30%
- growth inhibition ([13]; at 3.7 µM): 54%
- growth inhibition ([13]; at 11.0 µM): 97% (active)
- growth inhibition ([13]; at 33.0 µM): 100% (active)
- growth inhibition ([13]; at 100.0 µM): 99% (active)
- growth inhibition [14, 16]: 73% (active)
- growth inhibition [14, 17]: 97% (active)
- growth inhibition ([14]; at 50.0 µM): 89.2% (active)
- growth inhibition ([15]; at 1.2 µM): 7%
- growth inhibition ([15]; at 3.7 µM): 23%
- growth inhibition ([15]; at 11.0 µM): 79% (active)
- growth inhibition ([15]; at 33.0 µM): 98% (active)
- growth inhibition ([15]; at 100.0 µM): 98% (active)
